Source: the supplement of paper PMC8285479
Structures can show the parent of a compound that is named as a salt. ± gives the standard deviation of the averaged measurements. In all, about 1,900 compounds were measured (“normalised cell viability (NPI; 0 = phenylarsine oxide control, 1 = DMSO control)”: median about 1, lowest 2% from about 0.039 on). The full list was thinned out, with the lowest values kept by preference.

Tested on: NCI-H1944
Assay: normalised cell viability (NPI; 0 = phenylarsine oxide control, 1 = DMSO control) (fraction of DMSO control); NCI-H1944 is a non-small cell lung cancer line; higher = more viable cells (less compound toxicity)
Conditions: 6 days
[1] = glucocorticoid arm: hydrocortisone 2.75 uM co-treatment, compound 1 µM
[2] = glucocorticoid arm: hydrocortisone 2.75 uM co-treatment, compound 5 µM
[3] = glucocorticoid arm: hydrocortisone 2.75 uM pre-treated 2 days and continued, compound 1 µM
[4] = glucocorticoid arm: hydrocortisone 2.75 uM pre-treated 2 days and continued, compound 5 µM
[5] = glucocorticoid arm: vehicle, compound 1 µM
[6] = glucocorticoid arm: vehicle, compound 5 µM
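Note: CTB read-out in 384-well plates, triplicate wells, NPI normalised per plate against 1 µM phenylarsine oxide (0) and 0.1% DMSO (1) controls.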

Compound	normalised cell viability [1]	normalised cell viability [2]	normalised cell viability [3]	normalised cell viability [4]	normalised cell viability [5]	normalised cell viability [6]
CC(C(=O)Nc1cccc(/N=C/c2c(O)ccc3ccccc23)c1)c1ccccc1 (centres undefined) [Salermide]	0.999 ± 0.014	1.01 ± 0.02	0.9942 ± 0.0055	1 ± 0.035	0.9967 ± 0.0083	1.002 ± 0.01
O=C(c1ccc(F)cc1)N1CCCC(c2nc(-c3ccc(F)cc3)no2)C1 (centres undefined)	1.03 ± 0.015	1.023 ± 0.0058	1.02 ± 0.011	1.013 ± 0.0058	1.01	1.001 ± 0.0078
Cn1ncnc1[C@H]1c2n[nH]c(=O)c3cc(F)cc(c23)N[C@@H]1c1ccc(F)cc1	0.996 ± 0.012	0.934 ± 0.028	1.01 ± 0.017	1.05 ± 0.015	0.436 ± 0.0095	0.28 ± 0.016
CCN(CC)CCCC(C)Nc1ccnc2cc(Cl)ccc12 (centres undefined) [Chloroquine diphosphate]	1 ± 0.015	0.752 ± 0.026	1.001 ± 0.009	0.963 ± 0.04	0.9793 ± 0.0076	0.947 ± 0.013
CCN(CC)CCCC(C)Nc1c2ccc(Cl)cc2nc2ccc(OC)cc12 (centres undefined) [Quinacrine dihydrochloride]	0.999 ± 0.021	0.00304 ± 0.0019	1.01 ± 0.023	1.01 ± 0.014	0.995 ± 0.014	0.00159 ± 0.0012
CS(=O)(=O)CCNCc1ccc(-c2ccc3ncnc(Nc4ccc(OCc5cccc(F)c5)c(Cl)c4)c3c2)o1 [Lapatinib Ditosylate (Tykerb)]	0.945 ± 0.0092	0.916 ± 0.017	0.981 ± 0.021	0.938 ± 0.028	0.911 ± 0.02	0.868 ± 0.022
C=CC(=O)Nc1ccc2ncnc(Nc3ccc(OCc4cccc(F)c4)c(Cl)c3)c2c1	0.905 ± 0.016	0.854 ± 0.043	0.92 ± 0.014	0.93 ± 0.023	0.815 ± 0.021	0.623 ± 0.016
CS(=O)(=O)CCNCc1ccc(-c2ccc3ncnc(Nc4ccc(OCc5cccc(F)c5)c(Cl)c4)c3c2)o1 [Lapatinib ditosylate; Lapatinib; Lapatinib Ditosylate]	0.9643 ± 0.0055	0.00258 ± 0.00055	0.968 ± 0.014	0.0327 ± 0.0022	0.947 ± 0.0092	0.00168 ± 0.00026
CCCCC#Cc1nc(N)c2ncn([C@@H]3O[C@H](C(=O)NCC)[C@@H](O)[C@H]3O)c2n1	1.01 ± 0.015	0.979 ± 0.011	1.007 ± 0.0058	1.01 ± 0.014	1.01	1.003 ± 0.0058
O=c1[nH]cc(F)c(=O)[nH]1 [5-Fluorouracil]	0.98 ± 0.002	0.766 ± 0.0085	0.981 ± 0.012	0.984 ± 0.015	0.9837 ± 0.0084	0.729 ± 0.03
O=c1[nH]cc(F)c(=O)[nH]1 [5-Fluorouracil; Fluorouracil]	1.043 ± 0.0058	0.706 ± 0.037	1.01 ± 0.015	0.838 ± 0.011	0.971 ± 0.0044	0.522 ± 0.032
CN(C(Cc1ccc(OS(=O)(=O)c2cccc3cnccc23)cc1)C(=O)N1CCN(c2ccccc2)CC1)S(=O)(=O)c1cccc2cnccc12 (centres undefined)	1.02 ± 0.011	0.993 ± 0.015	1.007 ± 0.0058	0.974 ± 0.029	1.01	1.01
CN1CC[C@@H](c2c(O)cc(O)c3c(=O)cc(-c4ccccc4Cl)oc23)[C@@H]1CO	0.183 ± 0.011	0.031 ± 0.004	0.601 ± 0.026	0.0698 ± 0.0051	0.0431 ± 0.0039	0.00913 ± 0.002
CN1CC[C@H](c2c(O)cc(O)c3c(=O)cc(-c4ccccc4Cl)oc23)[C@H](O)C1 [Flavopiridol (Alvocidib)]	0.0613 ± 0.0073	0.0242 ± 0.0072	0.109 ± 0.015	0.0932 ± 0.025	0.0171 ± 0.0043	0.00703 ± 0.0012
CN1CC[C@H](c2c(O)cc(O)c3c(=O)cc(-c4ccccc4Cl)oc23)[C@H](O)C1 [Flavopiridol hydrochloride]	0.0447 ± 0.0058	0.0238 ± 0.0012	0.066 ± 0.0098	0.0883 ± 0.016	0.0103 ± 0.0015	0.00802 ± 0.0019
COc1ccc(CCN(C)CCCC(C#N)(c2cc(OC)c(OC)c(OC)c2)C(C)C)cc1OC (racemic) [(±)-Methoxyverapamil hydrochloride]	1.007 ± 0.0058	0.998 ± 0.039	1.01 ± 0.01	1.01 ± 0.019	0.9847 ± 0.0042	0.999 ± 0.018
Cc1cnc(NC(=O)Nc2cc(Br)c(C)cc2OC[C@@H]2CNCCO2)cn1	1.03 ± 0.015	0.827 ± 0.041	1.04 ± 0.015	1.04 ± 0.011	0.776 ± 0.01	0.334 ± 0.027
CCCCCCCCCCCCCCCc1cccc(OCC)c1C(=O)Nc1ccc(Cl)c(C(F)(F)F)c1	1.01 ± 0.014	1.01 ± 0.011	1.01 ± 0.02	1.02 ± 0.016	0.9997 ± 0.0097	1 ± 0.0054
N#C[C@@H]1CCCN1C(=O)CNC12CC3CC(CC(O)(C3)C1)C2 [Vildagliptin (LAF-237)]	0.994 ± 0.0087	1 ± 0.011	0.9973 ± 0.0046	1.004 ± 0.01	0.998 ± 0.012	1.01
CN1CCN(S(=O)(=O)c2ccc(-c3cnc(N)c(C(=O)Nc4cccnc4)n3)cc2)CC1	1.113 ± 0.011	1.2 ± 0.015	1.1 ± 0.011	1.1 ± 0.021	0.743 ± 0.0076	0.959 ± 0.021
Cc1c(CN2CCN(C(=O)[C@H](C)O)CC2)sc2c(N3CCOCC3)nc(-c3cnc(N)nc3)nc12	0.631 ± 0.017	0.433 ± 0.034	0.59 ± 0.02	0.399 ± 0.076	0.757 ± 0.035	0.552 ± 0.033
COc1ccc(-c2nc(N3CCOCC3)c3sc(CN(C)c4ncc(C(=O)NO)cn4)cc3n2)cn1	0.00442 ± 0.0038	0.00164 ± 0.00085	0.0384 ± 0.044	0.00149 ± 0.001	0.00371 ± 0.0034	0.000104 ± 0.00053
CS(=O)(=O)N1CCN(Cc2cc3nc(-c4cccc5[nH]ncc45)nc(N4CCOCC4)c3s2)CC1	1.02 ± 0.022	1.05 ± 0.015	1.02 ± 0.011	1.05 ± 0.015	0.998 ± 0.012	1.005 ± 0.0087
C[C@H]1c2cccc(O)c2C(O)=C2C(=O)[C@]3(O)C(O)=C(C(N)=O)C(=O)[C@@H](N(C)C)[C@@H]3[C@@H](O)[C@@H]21 [Doxycycline HCl]	0.994 ± 0.007	0.986 ± 0.026	0.9957 ± 0.0031	0.99 ± 0.006	0.9947 ± 0.0025	1 ± 0.015
